Source: PubChem
In the library only some 2.4% were active in any assay of this set; here they are far more common.
FEN1 inhibitor: human FEN1 inhibition; P39748; Recombinant FEN1 flap cleavage, fluorescence, 15 min; Potency, µM (titrated, usually from 114 µM), hits mostly inhibitors; 390,000 tested, 0.35% active; also: nearly all actives have a fitted effect of over 65% in size
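Concentration–response screening of FEN1 (10 nM): 15 min compound preincubation at room temperature, reaction started with 50 nM substrate and read at 0 and 15 min. Corrected, normalized data were fitted by a four-parameter Hill equation.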
POLI inh: inhibitors of human DNA polymerase iota | Pol iota fluorescent replication assay, 10 min | Potency, µM (series often up to 115 µM), actives largely listed as inhibitors | 390,000 tested, 1% active
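Fluorescent replication assay read twice, at 0 min and 10 min after adding 50 nM (final) substrate. Enzyme (10 nM) and compounds were first incubated 15 min at room temperature; enzyme-free buffer wells were negative controls.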
POLK inh: inhibitors of human DNA polymerase kappa | Q9UBT6 | purified Pol kappa, fluorescent DNA synthesis assay, 10 min | Potency, µM (doses to about 107 µM), actives largely listed as inhibitors | 400,000 tested, 0.53% active | AID 588579
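10 nM Pol kappa preincubated 15 min at room temperature with compounds, then reaction started with substrate at 50 nM final. Fluorescence read kinetically at 0 and 10 min; buffer-only wells served as negative control.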
TDP1 block: inhibitors of human tyrosyl-DNA phosphodiesterase TDP1 | Q9NUW8 | recombinant TDP1, AlphaScreen DNA substrate cleavage | Potency, µM (series often up to 130 µM), usual class: inhibitors | 350,000 tested, 0.28% active | AID 485290; also: nearly all actives have a fitted effect of over 40% in size
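Recombinant human Tdp1 (E. coli-expressed, 1 nM final) preincubated with compounds 15 min at room temperature, then 5'-biotin/3'-phosphotyrosine-FITC DNA substrate (15 nM final) added for 5 min. AlphaScreen beads (10 ug/ml final) added 10 min; cleavage lowers signal.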
POLH inh: inhibitors of human DNA polymerase eta; AID 588591; recombinant Pol eta, fluorescent DNA replication assay; Potency, µM (titrated, usually from 114 µM), hits mostly inhibitors; Q9Y253; 390,000 tested, 1.2% active
Target sequence (Q9Y253 whole entry, looked up): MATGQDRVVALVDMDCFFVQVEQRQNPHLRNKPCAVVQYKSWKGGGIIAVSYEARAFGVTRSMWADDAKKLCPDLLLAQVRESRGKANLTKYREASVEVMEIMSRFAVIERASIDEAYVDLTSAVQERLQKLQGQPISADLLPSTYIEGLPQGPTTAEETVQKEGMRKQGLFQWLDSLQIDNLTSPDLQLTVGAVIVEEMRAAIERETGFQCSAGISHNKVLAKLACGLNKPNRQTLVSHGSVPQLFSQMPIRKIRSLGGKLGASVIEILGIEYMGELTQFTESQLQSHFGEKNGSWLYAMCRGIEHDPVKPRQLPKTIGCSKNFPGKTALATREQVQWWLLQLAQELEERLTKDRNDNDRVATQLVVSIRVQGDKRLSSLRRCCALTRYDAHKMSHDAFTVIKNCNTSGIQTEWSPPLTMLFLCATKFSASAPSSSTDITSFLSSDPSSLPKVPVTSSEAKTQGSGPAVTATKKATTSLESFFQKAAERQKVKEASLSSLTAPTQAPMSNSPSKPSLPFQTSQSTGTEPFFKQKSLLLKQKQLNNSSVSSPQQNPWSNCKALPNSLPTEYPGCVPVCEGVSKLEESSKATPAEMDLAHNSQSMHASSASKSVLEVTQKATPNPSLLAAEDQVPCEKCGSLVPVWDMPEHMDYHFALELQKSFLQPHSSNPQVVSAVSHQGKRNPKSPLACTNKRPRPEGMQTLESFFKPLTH
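Fluorescent replication assay: 50 nM final substrate added after a 15 min room-temperature compound preincubation with 10 nM enzyme. Signal taken at 0 min and again at 10 min.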
Pol beta inh: DNA polymerase beta (human) inhibition; P06746; Pol beta primer extension/strand displacement, fluorescence kinetic; Potency, µM (series often up to 114 µM), actives largely listed as inhibitors; 340,000 tested, 1.3% active
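10 nM enzyme + cpd, 15 min RT; start with substrate 50 nM final; read 0 min and after 10 min RT. Corrected, normalized data; 4-parameter Hill curve fit.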
Numbers stand for hits; i = inactive; ? = inconclusive; nt = not tested or not shown; ! = not active in a repeat; [ ] = another dose, or the depositor's remark. Calls follow the shape of the dose curve; as a rule, active = well fitted curve in the direction sought with a large enough effect; inconclusive = small, poorly fitted or top-dose-only effect, or another doubt; inactive = no such curve, though single readings can be large; an effect the other way counts as inactive or inconclusive.

SMILES	FEN1 inhibitor	POLI inh	POLK inh	TDP1 block	POLH inh	Pol beta inh
Nc1c(S(=O)(=O)O)cc(Nc2cccc3ccccc23)c2c1C(=O)c1ccccc1C2=O	nt	nt	?	i	nt	nt
COc1ccc(/C(=C/c2ccc(OC(F)F)c(OC)c2)C(=O)O)cc1OC	i	i	i	i	i	i
CCN(CC)CCNC(=O)c1cc(-c2ccco2)nc2ccccc12	i	i	i	i	i	i
CCN(CC)CCNc1ccc(CO)c2oc3cc(Cl)ccc3c(=O)c12	nt	nt	nt	nt	i	nt
Cc1ccc(C)c(Cn2c(SCC(=O)NCc3ccccc3)nc3ccccc32)c1	i	?	i	i	i	?
Cc1nnc(N/N=C\c2ccc(-c3ccccc3[N+](=O)[O-])o2)n1N	i	4µM	i	i	i	i
CN(C)C(=O)c1ccc(-c2cncnc2NCc2cccs2)cc1	nt	nt	i	28.2µM	nt	nt
NCCCC[C@H](N)C(=O)N[C@@H](CCCN=C(N)N)C(=O)N1CCC[C@H]1C(=O)N1CCC[C@H]1C(=O)NCC(=O)N[C@@H](Cc1ccccc1)C(=O)N[C@@H](CO)C(=O)N1CCC[C@H]1C(=O)N[C@@H](Cc1ccccc1)C(=O)O	nt	nt	i	i	nt	nt
COc1ccc(/C=N\NC(=O)c2ccc(=O)[nH]n2)cc1O	i	32µM	?	i	i	13µM
COc1ccc(/C=N/NC(=O)c2cccc(NC(=O)c3ccc(F)cc3)c2)c(C(=O)O)c1OC	i	i	i	50µM	i	i
COc1ccc(-c2csc(/C(C#N)=C\c3ccc(O)c([N+](=O)[O-])c3)n2)cc1OC	i	i	i	i	i	i
O=C(CSc1oc(-c2ccco2)nc1S(=O)(=O)c1ccc(Br)cc1)c1ccc(Cl)cc1	i	89.1µM	?	i	i	i
O=C(CCC(=O)N/N=C/c1ccco1)N/N=C/c1ccco1	i	i	i	i	i	i
CCCC(=O)Nc1ccc(C(=O)N/N=C/c2ccc([N+](=O)[O-])o2)cc1	i	?	i	i	?	45µM
Cc1ccnc(NS(=O)(=O)c2ccc(NC(=O)C3CCCCC3)cc2)n1	i	i	i	i	i	i
C#CCOCCOCCOCCNc1nc(N2CCN(C(=O)[C@H](CCCCN)n3cc([C@@H](N)CC(N)=O)nn3)CC2)nc(N2CCN(C(=O)[C@H](CCCCN)n3cc([C@@H](N)CC(N)=O)nn3)CC2)n1	i	?	i	i	i	nt
CC(C)=CC[C@@H](O)C1=CC(=O)c2c(O)ccc(O)c2C1=O	nt	nt	0.89µM	i	nt	nt
O=C(Nc1nnc(-c2ccco2)o1)c1ccc(N2C(=O)CCC2=O)cc1	i	22µM	i	i	i	?
C=CCCCCCC	nt	nt	nt	i	nt	nt
Cc1ccccc1/C=N/NC(=O)Cc1ccc(Cl)cc1	i	i	i	i	i	i
COc1cc(/C=N/Nc2nnc3c(n2)[nH]c2ccccc23)ccc1O	i	39.8µM	i	?	?	?
Nc1ncc(Br)cc1N=Cc1ccccc1	i	10µM	i	i	i	39.8µM
O=C(CSc1ccccn1)Nc1ccc2ccccc2c1	nt	nt	nt	i	nt	i
CCOC(=O)c1sc2nc(-c3ccco3)c3c(c2c1N)CC(C)(C)OC3	i	i	i	i	?	40µM
CCN(CC)C(=O)CSc1nc2ccccc2c(=O)n1-c1cccc(OC)c1	i	i	i	i	i	i
SMILES	FEN1 inhibitor	POLI inh	POLK inh	TDP1 block	POLH inh	Pol beta inh
COC(=O)c1cc(NC(=O)[C@H](CCS(C)(=O)=O)N2Cc3ccccc3C2=O)cc(C(=O)OC)c1	i	i	i	i	i	i
O=C(C[N+]1(CCO)CCOCC1)c1cccs1	i	i	i	nt	nt	nt
O=C(CSc1nnc2[nH]c(=O)cc(-c3ccccc3)n12)Nc1ccccc1C(F)(F)F	i	i	i	i	i	i
Cc1ccccc1NC(=O)CSc1nc(-c2cccs2)nc2cc(=O)[nH]n12	i	89.1µM	?	?	i	?
COc1ccc(C(=O)COC(=O)/C=C/c2ccccc2)c(OC)c1	i	35µM	45µM	i	40µM	nt
O=C(N/N=C/c1cccnc1)c1cccc(NC(=O)c2ccc(Cl)cc2)c1	i	?	i	i	?	39.8µM
O=S(=O)(Nc1nc2n(n1)C(c1ccc(F)cc1)C=C(c1ccc(Cl)cc1)N2)c1ccccc1 (stereo not given)	i	i	i	i	89µM	i
COc1ccc(CCCCCCOCc2ccccc2)cc1	i	i	i	20µM	i	nt
COc1ccccc1-c1cncnc1NCCNC(C)=O	nt	nt	i	nt	nt	nt
Clc1cccc(Nc2ncnc3ccc(Br)cc23)c1	i	100µM	i	i	i	i
CCC[C@H]1C[C@H](C(=O)NC(C(C)Cl)C2O[C@@H](SC)C(OP(=O)(O)O)[C@@H](O)[C@@H]2O)N(C)C1 (stereo not given in full)	nt	nt	i	i	nt	nt
N#Cc1nc(NCCCO)nc(Nc2ccccc2)n1	nt	nt	nt	i	nt	nt
c1ccc(-c2nn[nH]n2)c(Nc2cccc3c2CCCC3)c1	nt	nt	?	i	nt	nt
Oc1cccc(O)c1O	nt	nt	2.99µM	?	nt	nt
CCOc1ccc(S(=O)(=O)NCCc2sc3nc(-c4ccc(C)cc4)nn3c2C)cc1	i	i	i	i	i	i
COc1cc(OC)c(/C=C/c2cc(/C=C/c3c(OC)cc(OC)cc3OC)[n+](C)c3ccccc23)c(OC)c1	14µM	i	i	nt	nt	nt
COc1ccccc1CN1CC[C@@]2(CCCN(C(C)=O)C2)C1	nt	nt	i	nt	nt	nt
CCC1=C2CC[C@H]3C(=O)N(C)C(=O)[C@H]3[C@H]2[C@@]2(C)C(=O)N(CC(=O)OC)C(=O)N2C1=O	nt	nt	nt	i	nt	nt
C/C1=C\[C@@H](O)C(C(C)C)C(OC(=O)c2ccc(O)cc2)C/C(C)=C/CC1 (stereo not given in full)	nt	nt	i	i	nt	nt
O=C(Nc1ccccc1C(=O)O)c1ccccc1	i	?	i	?	i	32µM
O=C1C=C(Nc2ccccc2)c2ccccc2C1=O	i	22µM	i	i	?	i
NC1=NC(=O)C(=Cc2ccccc2)S1	i	i	i	nt	i	nt
CCOc1ccccc1NC(=O)c1cc(-c2ccncc2)nc2c(Cl)cccc12	i	i	i	i	i	15.8µM
CCNc1ccc(Br)cc(C(=O)/C=C/c2ccc(Cl)cc2Cl)c1=O	?	8.9µM	?	i	14µM	13µM
O=c1ccc2cc3c([nH]c4ccc(Br)cc43)oc-2c1O	nt	nt	nt	i	nt	10µM
SMILES	FEN1 inhibitor	POLI inh	POLK inh	TDP1 block	POLH inh	Pol beta inh
O=C(O)[C@@H]1CCCNC1	nt	nt	i[12 µM]	i[21 µM]	nt	nt
Cc1cc(/C=C2\SC(=S)NC2=O)c(C)n1C1CC1	i	?	?	i	?	25.1µM
O=C(COC(=O)c1cc(-c2ccccc2Cl)nc2ccccc12)Nc1ncc(C(F)(F)F)cc1Cl	i	?	?	nt	?	31.6µM
CSc1cc2c(s1)c1cnn(Cc3cccc(O)c3)c(=O)c1n2C	nt	nt	nt	i	nt	nt
CCOc1ccc(NC(=O)c2ccc(NC(=O)c3ccc(NC(N)=O)cc3)cc2)cc1	?	?	i	56.2µM	?	nt
NC(CCC(=O)NCS(=O)(=O)O)C(=O)O (stereo not given)	nt	?	i[19.4 µM]	i	i	i
Cc1cc(N)ccc1N1CCCC1	39.8µM	?	i	i	i	i
